# LMP1 NFkB inh: reduces LMP1-driven NF-kappaB luciferase signal; AID 504558; LMP1-induced NF-kappaB luciferase reporter cells, luminescence; inhibition, % at 12.5 µM; actives 0.69% (n = 350,000); in the data active = inhibition above about 41%;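 also: 0% = neutral control wells and 100% = reference inhibitor control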
# MITF TRPM1 HTS: increases MITF-driven TRPM1 promoter luciferase signal; SK-MEL-5 TRPM1-promoter luciferase, 24 h; % of positive control, neutral wells = 0; AID 588334; activation, % at 12.5 µM; actives 0.75% (n = 300,000);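 active = mean activation of at least 80% with every replicate also reaching 80%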;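 also: 0% = neutral control wells and 100% = parthenolide positive control wells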
# TWEAK Fn14 block: blocks TWEAK-Fn14 interaction in a reporter cell assay; TWEAK-stimulated Fn14 reporter cells, luciferase luminescence, 8 h; AID 1159606; inhibition, % at 10 µM; actives 2% (n = 360,000); in the data active = inhibition above about 50%
# TRPM1 prom inh: inhibitors of MITF-driven TRPM1 promoter in melanoma cells. SK-MEL-5 TRPM1 promoter luciferase, 24 h. inhibition, % at 12.5 µM. actives 0.83% (n = 330,000);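 active = mean inhibition across replicates of 60% or more, whatever share of single replicates reaches that level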
# TROY signal inh: inhibitors of TROY-dependent NF-kB signaling. Q293 LMP1-TROYcd NF-kB luciferase reporter, 4 h. inhibition, % at 10 µM. actives 0.98% (n = 360,000). AID 1347056;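 active = compounds whose plate-normalised and pattern-corrected inhibition of the luciferase reporter signal at the single screening dose is 50% or more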
# LGR2 inh: inhibitors of bursicon-induced Drosophila LGR2 receptor cAMP signaling | inhibition, % at 9.99 µM | HEK293 LGR2, CRE-luciferase, bursicon-stimulated, 4 h | actives 0.35% (n = 380,000);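 active = drop in luminescence signal, shown as inhibition above about 50% in the replicate tests, limit read from the data, passing the limit was not always enough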;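 also: agonist challenge used bursicon conditioned medium at about half maximal strength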
# Active calls of the source: *; x = no result shown. Hits are enriched below; roughly 3% of the tested compounds scored in any of these assays.
SMILES,LMP1 NFkB inh,MITF TRPM1 HTS,TWEAK Fn14 block,TRPM1 prom inh,TROY signal inh,LGR2 inh
COc1ccc2c(c1)c(C(C)=O)c(C)n2CCc1ccccc1,26,-14,69*,17,27,11
CO[C@H]1CN(C)C(=O)c2cc(NC(=O)Nc3cc(F)ccc3F)ccc2OC[C@@H](C)N(C(=O)c2ccccn2)C[C@@H]1C,x,x,x,x,x,-13
Cc1[nH]c2ccccc2c1/C=C/c1nc2ccccc2c(=O)[nH]1,-102,93*,27,-94,-33,-52
Fc1ccccc1CSc1nnc(-c2cccnc2)o1,-25,37,-4,-42,-48,-19
Cc1cccc(C(=O)Nc2ccc(C(=O)/C=C/c3ccncc3)cc2)c1,38,-55,-13,55,58*,-4
Cc1cc(C)c(S(=O)(=O)Nc2nnc(CC(C)C)s2)c(C)c1,82*,8,-7,-6,3,x
Cc1ccc(CN(C)C[C@@H]2OCc3cnnn3CCCC(=O)N([C@H](C)CO)C[C@@H]2C)cc1,x,x,x,x,x,9
O=C(c1ccccc1)c1cnc(Nc2ccccc2Cl)s1,1,98*,-4,-99,-32,x
COc1ccc(NC(=O)N(C)C[C@@H]2Oc3ccc(NC(=O)NC4CCCCC4)cc3C(=O)N([C@@H](C)CO)C[C@H]2C)cc1,x,x,x,x,x,-11
COc1ccc(-n2c(Cc3cccn3C)nnc2SCC(=O)Nc2ccc(C)c(Cl)c2)cc1,-19,-2,52*,4,-16,-3
CCOc1ccc(Nc2nc(N)nc(CCl)n2)cc1,14,x,18,16,-49,x
C[C@@H]1CN([C@@H](C)CO)C(=O)c2cc(/C=C/c3ccccc3)cnc2O[C@@H]1CN(C)C(=O)c1ccc(F)cc1,x,x,x,x,x,-10
Cc1ccc(C(=O)COC(=O)c2cccs2)cc1,-25,57,43,-52,59*,x
C[C@@H]1CN([C@@H](C)CO)C(=O)c2cccc(NC(=O)Nc3ccc4c(c3)OCO4)c2O[C@H]1CN(C)Cc1ccc(Cl)c(Cl)c1,x,x,x,x,x,37
CCN(CCO)c1ccc(N=Nc2cc(C)[nH]n2)cc1,63*,-76,91*,76*,69*,92*
CCNc1ccc(Br)cc(C(=O)/C=C/c2ccc(Cl)cc2Cl)c1=O,49*,-25,3,27,15,x
COC(=O)N1C(=O)[C@](CC(C)C)(c2ccccc2)N1C(=O)OC,9,-55,35,56,2,-6
O=C(COC(=O)C12CC3CC(CC(O)(C3)C1)C2)Nc1ccc(Br)cc1F,-31,129*,33,-128,58*,-77
O=Cc1ccc(OCc2ccc3ccccc3c2)cc1,11,103*,-6,-100,-18,-53
O=C(Nc1ccccc1)c1ccc(-c2ccccc2Cl)o1,-7,89*,-53,-86,-87,-152
COc1ccc2oc(C(=O)Nc3nnc(C)s3)c(C)c2c1,30,38,68*,-40,12,-23
O=C(C[C@H]1CC[C@@H](NC(=O)CN2CCOCC2)[C@@H](CO)O1)NCc1cccc(F)c1,x,x,x,x,x,21
COCCNC(=O)C[C@@H]1CC[C@H]2[C@@H](COc3ccc(NC(=O)C4CCOCC4)cc3C(=O)N2C)O1,x,x,x,x,x,7
Cc1cc(C)c(C#N)c(SCc2nnc(-c3ccccc3)o2)n1,59*,-76,100*,77*,90*,77*
O=C(C[C@@H]1C=C[C@H](NC(=O)CC2CC2)[C@@H](CO)O1)NCc1ccc(Cl)cc1,x,x,x,x,x,-4
SMILES,LMP1 NFkB inh,MITF TRPM1 HTS,TWEAK Fn14 block,TRPM1 prom inh,TROY signal inh,LGR2 inh
CC(=O)N1CCN(CC(=O)Nc2ccccc2Sc2ccc(Cl)cc2)CC1,-8,-9,1,8,16,5
COc1ccccc1CNc1nc(NCc2cccc(OC)c2OC)c2sccc2n1,x,x,76*,x,75*,29
COc1cc2cc(C(=O)N/N=C/c3ccccc3Cl)[nH]c2cc1OC,13,21,52*,-16,-28,3
C/C(=N\Nc1nc2ccccc2s1)c1ccc2c(c1)OCO2,-44,25,-20,-26,12,-54
CO[C@H]1CN(C)C(=O)c2cc(NC(=O)CC(F)(F)F)ccc2OC[C@@H](C)N(C(=O)c2ccccc2F)C[C@H]1C,x,x,x,x,x,1
CCc1ccc(S(=O)(=O)N(C(=O)c2ccncc2)c2ccc(OC(=O)c3ccncc3)cc2)cc1,6,8,46,-8,54*,27
CCCNC(=O)C[C@@H]1CC[C@H]2[C@@H](COc3ccc(NS(=O)(=O)c4ccccc4C)cc3C(=O)N2C)O1,x,x,x,x,x,26
CNC(=O)C[C@@H]1CC[C@@H]2[C@H](COC[C@@H](O)CN2C(=O)Nc2cccc(OC)c2)O1,x,x,x,x,x,-16
Cc1nn(CCCC(=O)NCCc2ccccc2)c(C)c1[N+](=O)[O-],-3,-5,-13,5,8,6
Cc1cccc(NC(=O)c2c([N+](=O)[O-])c(C(C)(C)C)nn2C)c1,0,-1,-5,0,12,-3
O=Nc1c(-c2c(O)[nH]c3cc(Br)ccc23)[nH]c2ccccc12,-59,8,91*,-5,69*,95*
O=S(=O)(c1ccccc1)N1CCCCN2[C@H](CO)[C@H](c3ccc(C#Cc4cccnc4)cc3)[C@@H]2C1,x,x,x,x,x,25
Cc1c(Cl)cccc1NC(=S)NCCc1ccc(F)cc1,-9,9,71*,-8,-2,3
CCOC(=O)/C(=N/Nc1ccc(OC)cc1)Sc1nnc(CCc2ccccc2)n1-c1ccccc1,6,-1,51*,1,68*,-2
CCN(CC)c1ccc(/C=N/NC(=O)c2cccc(S(=O)(=O)Nc3ccccc3OC)c2)c(O)c1,58*,-71,-10,72*,-7,36
CC(=O)N1CCCCN2[C@H](C1)[C@@H](c1ccc(C#Cc3ccccc3F)cc1)[C@@H]2CO,x,x,x,x,x,11
COc1ccc(-n2nc3c(N4CCC(C(=O)NCc5cccc(C)c5)CC4)nnc(C)c3c2C)cc1,-4,-94,-6,95*,12,-12
CCOC(=O)c1c2c(n(-c3ccc(OC)cc3)c1C)C(=O)C(=O)c1ccccc1-2,87*,-94,107*,94*,61*,x
C[C@H](CO)N1C[C@H](C)[C@@H](CN(C)Cc2ccc(Oc3ccccc3)cc2)Oc2ccc(NS(=O)(=O)c3cn(C)cn3)cc2C1=O,x,x,x,x,x,-5
CCCCCCCCCCOC(=O)Cn1c(COc2cccc(C)c2)[n+](C)c2ccccc21,-4,x,51*,47,46,9
CC(=O)c1ccc(NC(=S)Nc2ccc(Br)c(Cl)c2)cc1,3,6,-25,-6,-25,-55

# Compound activity: PubChem, several laboratories
